We go through 24 compounds from PubChem BioAssay (Tox21).

SMILES strings stand for the structures. Values without a mark were called inactive. Inconclusive results are not listed. Calls of active or inactive are those of the source. Unless noted, calls come from the whole dose curve; as a rule, active = well fitted curve in the direction sought with a large enough effect in the repeat runs; inconclusive = weak or mixed curves; inactive = no such curve, though single readings can be large; an effect the other way counts as inactive or inconclusive.

Assay [1] has as its target Estrogen receptor beta (Homo sapiens) (UniProt Q92731). Description: qHTS assay to identify small molecule agonists of the estrogen receptor beta (ER-beta) signaling pathway (AID 1259377; active = well fitted activation curve with a large enough effect in the signal ratio in the repeat runs, not every such curve was filed as active; the % refers to the signal ratio). In short, it runs like this:
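A UAS-controlled beta-lactamase reporter in ER-beta-UAS-bla HEK293T cells reports receptor activation. Compounds act for 16 hr at 37C in 2% charcoal-stripped serum, and a FRET substrate is read by fluorescence after 2 hours.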

The target is the same in assay [2]. Description: qHTS assay to identify small molecule antagonists of the estrogen receptor beta (ER-beta) signaling pathway (AID 1259378; active = well fitted inhibition curve with a large enough effect in the signal ratio in the repeat runs, not every such curve was filed as active; the % refers to the signal ratio). The gist of the method: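 ER-beta-UAS-bla HEK293T (GripTite) cells in 2% charcoal-stripped FBS medium were preincubated 6 hr at 37C, dosed with compound, then stimulated with 1 nM E2 (final) for 16 hr; beta-lactamase reporter read by B/G FRET fluorescence after 2 hr substrate loading.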

Assay [3] can be described thus: qHTS assay to identify small molecule agonists of the androgen receptor (AR) signaling pathway in the presence of an antagonist - cell viability counter screen (AID 1259379).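 For activity change, negative = cytotoxicity: MDA-kb2 human breast cancer cells carrying an MMTV luciferase reporter; series mostly up to about 92 µM.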 Note: nearly all actives have a fitted effect of over 25% in size. Note: potency is the fitted concentration of half-maximal effect. The gist of the method: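 MDA-kb2 viability measured by CellTiter-Fluor fluorescence in the same wells as the luciferase signal; nilutamide 3.0uM final; 15-point compound titration; 16 hr at 37C.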
On the technique in general: In qHTS, concentration-response curves come from the screen itself.

A short description of assay [4]: qHTS assay to identify small molecule agonists of the estrogen receptor beta (ER-beta) signaling pathway - cell viability counter screen (AID 1259380). Note: nearly all actives have a fitted effect of over 30% in size. The gist of the method:
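Measured: luminescence from CellTiter-Glo after 30 min at room temperature, added to wells already read for the LiveBLAzer FRET reporter (2 hr substrate); ER-beta-UAS-bla HEK293T cells had 16 hr compound treatment at 37C, 5% CO2.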

Assay [5] has as its target Androgen receptor (Homo sapiens) (UniProt P10275). In words: qHTS assay to identify small molecule agonists of the androgen receptor (AR) signaling pathway in the presence of an antagonist (AID 1259381; calls by dose curve; note: nearly all actives have a fitted effect of over 15% in size). In short, it runs like this:
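Luminescent ONE-Glo read, 30min at room temperature, follows 16hr compound exposure (15 concentrations) of MDA-kb2 cells at 37C, 0% CO2, with nilutamide added at 3.0uM final.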

Assay [6] can be described thus: qHTS assay to identify small molecule antagonists of the estrogen receptor beta (ER-beta) signaling pathway - cell viability counter screen (AID 1259382). Note: series mostly up to about 92 µM; nearly all actives have a fitted effect of over 55% in size. The gist of the method: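 Readout: luminescence, CellTiter-Glo, same wells as bla assay. System: ER-beta-UAS-bla GripTite HEK293T, 2% charcoal-stripped FBS. Exposure: compounds plus 1nM 17-beta-estradiol, 16 hr, 37C.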

Assay [7] in a line: qHTS assay to identify small molecule agonists or antagonists of the thyroid stimulating hormone receptor (TSHR) signaling pathway - wild type cell line counter screen (AID 1259384; calls by dose curve). The gist of the method:
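Wild-type HEK293 cells were plated 18 h at 37 C/5% CO2, pin-dosed with compound plus Ro20-1724 medium, held 30 min at room temperature, then given cAMP-d2 and anti-cAMP-cryptate; fluorescence was read after 1 h. Fifteen concentrations, triplicate.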

Assay [8] deals with Thyrotropin receptor (Homo sapiens) (UniProt P16473). In words: qHTS assay to identify small molecule antagonists of the thyroid stimulating hormone receptor (TSHR) signaling pathway (AID 1259385; calls by dose curve; note: nearly all actives have a fitted effect of over 20% in size). In short, it runs like this: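 TSHR-HEK293 cells were plated and held 18 h at 37C/5% CO2, then given compound plus Ro20-1724 and stimulated with TSH at 1.5 ng/mL final. After 30 min at room temperature, cAMP was detected with cAMP-d2/anti-cAMP-cryptate (1 h) by fluorescence.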
Chain of Thyrotropin receptor (Homo sapiens) (P16473 whole entry, looked up): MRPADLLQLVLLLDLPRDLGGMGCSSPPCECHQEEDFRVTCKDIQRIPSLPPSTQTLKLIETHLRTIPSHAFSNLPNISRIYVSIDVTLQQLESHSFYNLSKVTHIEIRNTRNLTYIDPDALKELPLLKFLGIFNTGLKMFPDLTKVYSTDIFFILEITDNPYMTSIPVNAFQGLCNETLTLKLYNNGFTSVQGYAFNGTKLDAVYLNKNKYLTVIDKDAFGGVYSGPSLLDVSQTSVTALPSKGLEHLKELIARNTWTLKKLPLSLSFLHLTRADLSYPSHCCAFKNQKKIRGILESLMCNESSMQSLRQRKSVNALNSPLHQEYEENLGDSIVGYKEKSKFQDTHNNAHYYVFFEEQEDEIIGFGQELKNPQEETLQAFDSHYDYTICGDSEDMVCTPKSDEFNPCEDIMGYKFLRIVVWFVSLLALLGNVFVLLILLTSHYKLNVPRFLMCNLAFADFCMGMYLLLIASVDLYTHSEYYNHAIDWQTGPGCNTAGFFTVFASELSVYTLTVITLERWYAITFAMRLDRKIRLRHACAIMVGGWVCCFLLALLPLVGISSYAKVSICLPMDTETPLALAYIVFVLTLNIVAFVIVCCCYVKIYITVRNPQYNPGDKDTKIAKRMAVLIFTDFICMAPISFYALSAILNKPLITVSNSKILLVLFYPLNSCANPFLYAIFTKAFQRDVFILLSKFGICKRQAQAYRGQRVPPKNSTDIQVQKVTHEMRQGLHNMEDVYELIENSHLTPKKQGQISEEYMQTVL

A short description of assay [9]: qHTS assay to identify small molecule agonists of the estrogen receptor alpha (ER-alpha) signaling pathway in the presence of an antagonist - cell viability counter screen (AID 1259386).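 Note: series mostly up to about 92 µM; cells exposed to compounds for 22 h at 37 °C before the viability read; nearly all actives have a fitted effect of over 30% in size.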 In short, it runs like this: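 The test measures whether compounds kill ER-alpha reporter cells (VM7Luc4E2) under antagonist co-treatment (ICI-182,780, 10.0nM). Fluorescence from CellTiter-Fluor is read after a 22hr exposure.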

Assay [10] has as its target Estrogen receptor (Homo sapiens) (UniProt P03372). Description: qHTS assay to identify small molecule agonists of the estrogen receptor alpha (ER-alpha) signaling pathway in the presence of an antagonist (AID 1259383; calls by dose curve; note: top concentration of the series differs between compounds; nearly all actives have a fitted effect of over 15% in size). In short, it runs like this: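 Quantitative HTS confirmation: compounds titrated at 15 concentrations onto estrogen-deprived VM7Luc4E2 cells carrying a four-ERE luciferase construct, with ICI-182,780 present at 10.0nM final. Signal is luminescence after 22hr exposure.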
% is set by controls: 0 for no effect and ±100 for the full control effect.

Chain of Estrogen receptor (Homo sapiens) (P03372 whole entry, looked up): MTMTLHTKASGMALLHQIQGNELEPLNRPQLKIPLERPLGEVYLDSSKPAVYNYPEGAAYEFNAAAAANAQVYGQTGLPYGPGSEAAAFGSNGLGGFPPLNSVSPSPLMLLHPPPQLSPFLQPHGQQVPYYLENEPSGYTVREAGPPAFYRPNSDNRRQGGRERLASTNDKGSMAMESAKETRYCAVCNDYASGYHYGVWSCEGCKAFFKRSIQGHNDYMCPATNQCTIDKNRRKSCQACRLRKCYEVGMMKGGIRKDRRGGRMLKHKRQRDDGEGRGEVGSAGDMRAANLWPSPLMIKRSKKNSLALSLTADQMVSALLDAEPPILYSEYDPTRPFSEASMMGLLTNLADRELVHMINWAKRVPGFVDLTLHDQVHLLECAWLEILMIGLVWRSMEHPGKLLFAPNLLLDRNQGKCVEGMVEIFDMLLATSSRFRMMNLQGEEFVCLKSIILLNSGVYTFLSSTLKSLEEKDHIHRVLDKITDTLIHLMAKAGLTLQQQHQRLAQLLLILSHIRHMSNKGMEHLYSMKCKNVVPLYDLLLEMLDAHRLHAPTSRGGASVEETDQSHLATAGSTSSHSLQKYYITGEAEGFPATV
Chain of Androgen receptor (Homo sapiens) (P10275 whole entry, looked up): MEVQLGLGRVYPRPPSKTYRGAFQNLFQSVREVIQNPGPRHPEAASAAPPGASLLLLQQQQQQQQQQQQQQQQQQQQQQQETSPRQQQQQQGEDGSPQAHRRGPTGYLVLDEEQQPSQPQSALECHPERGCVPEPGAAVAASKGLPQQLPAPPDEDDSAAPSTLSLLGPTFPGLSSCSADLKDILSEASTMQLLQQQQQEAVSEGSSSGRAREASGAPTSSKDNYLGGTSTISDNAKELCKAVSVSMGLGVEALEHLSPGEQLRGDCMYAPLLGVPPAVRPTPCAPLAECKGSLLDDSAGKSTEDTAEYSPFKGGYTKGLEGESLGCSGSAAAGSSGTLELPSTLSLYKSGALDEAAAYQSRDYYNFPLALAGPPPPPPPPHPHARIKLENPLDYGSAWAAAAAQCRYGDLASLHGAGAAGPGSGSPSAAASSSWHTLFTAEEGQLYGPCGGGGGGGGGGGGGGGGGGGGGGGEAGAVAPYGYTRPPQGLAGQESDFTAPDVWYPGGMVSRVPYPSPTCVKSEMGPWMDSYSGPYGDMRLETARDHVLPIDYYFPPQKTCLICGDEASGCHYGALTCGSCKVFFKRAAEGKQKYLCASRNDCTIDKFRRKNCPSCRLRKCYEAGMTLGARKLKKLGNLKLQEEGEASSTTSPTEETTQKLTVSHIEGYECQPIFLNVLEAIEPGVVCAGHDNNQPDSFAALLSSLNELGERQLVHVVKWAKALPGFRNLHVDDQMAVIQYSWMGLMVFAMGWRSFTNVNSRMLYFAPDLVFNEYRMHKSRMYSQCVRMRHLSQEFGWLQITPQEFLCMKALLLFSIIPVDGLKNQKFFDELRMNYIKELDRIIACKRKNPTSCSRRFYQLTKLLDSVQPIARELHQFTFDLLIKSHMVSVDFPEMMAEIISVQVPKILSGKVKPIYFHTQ
Chain of Estrogen receptor beta (Homo sapiens) (Q92731 whole entry, looked up): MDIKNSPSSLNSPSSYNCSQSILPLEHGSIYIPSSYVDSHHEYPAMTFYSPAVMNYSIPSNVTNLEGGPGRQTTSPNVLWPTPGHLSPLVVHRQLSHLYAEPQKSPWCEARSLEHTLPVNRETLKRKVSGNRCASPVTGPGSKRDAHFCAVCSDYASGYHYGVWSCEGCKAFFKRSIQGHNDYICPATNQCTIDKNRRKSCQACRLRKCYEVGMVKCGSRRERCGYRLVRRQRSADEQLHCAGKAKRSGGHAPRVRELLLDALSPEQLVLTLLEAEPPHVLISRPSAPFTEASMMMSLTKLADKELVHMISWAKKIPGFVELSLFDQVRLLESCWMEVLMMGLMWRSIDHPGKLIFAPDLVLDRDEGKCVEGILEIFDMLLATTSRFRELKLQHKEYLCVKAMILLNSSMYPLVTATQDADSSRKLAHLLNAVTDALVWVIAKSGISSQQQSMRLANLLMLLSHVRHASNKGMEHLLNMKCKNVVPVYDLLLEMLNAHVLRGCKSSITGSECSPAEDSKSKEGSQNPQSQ

On to `CC(C)NCC(O)COc1cccc2[nH]ccc12` (stereo not given), for which the Potency entry in assay [1], in [3], in assay [4], in [5] and in assay [9] was “inactive” throughout. Moreover, the compound was classed as inactive in assay [2], in assay [6], in assay [7] and in assay [8].
As for `NS(=O)(=O)c1cc2c(cc1Cl)CN(C1CCCCC1)C2=O`, the Potency entry in [1], in [3], in assay [4], in [5] and in [9] was “inactive” in each case. For the same compound, the outcome in assay [2], in assay [6] and in assay [7] was inactive.
With `CC(C)(C)NC(N)=O`, the Potency result in assay [1], in assay [3], in [4], in assay [5] and in assay [9] was “inactive” each time. The outcome in assay [2], in assay [6], in assay [10] and in assay [8] was inactive.
On to `CCC(C)NC(N)=O` (stereo not given), for which the Potency entry in [1], in [3], in assay [4], in [5] and in assay [9] was “inactive” throughout. Also, the call in assay [2], in assay [6], in assay [10], in assay [7] and in [8] was inactive.
For the compound `C=CCCCCCCCCCCCC`, the Potency entry in [1], in [3], in assay [4], in assay [5] and in assay [9] was “inactive” in each case. Besides, the result in assay [2], in [6], in assay [7] and in assay [8] was inactive.
Take `OCCN(CCO)c1cccc(Cl)c1`: the Potency result in [1], in assay [3], in assay [4], in [5] and in [9] was “inactive” each time. Further, the compound was called inactive in assay [2], in assay [6] and in [7].
Consider `CCN(C)C(=O)Oc1cccc([C@H](C)N(C)C)c1`, for which the Potency result in assay [1], in assay [3], in [4], in assay [5] and in assay [9] was “inactive” throughout. The compound was called inactive in [2], in assay [6], in assay [10], in assay [7] and in assay [8].
With `CCCCCCCCCC(C)=O`, the Potency entry in assay [1], in assay [3], in assay [4], in assay [5] and in assay [9] was “inactive” each time. Further, the call in [2], in assay [6], in assay [10], in [7] and in [8] was inactive.
As to `Nc1ccc(S(=O)(=O)Nc2ccc(Cl)nn2)cc1`, the Potency result in [1], in assay [3], in assay [4], in assay [5] and in assay [9] was “inactive” throughout. The call in assay [2], in [6] and in assay [10] was inactive.
Consider `CCCOC(=O)C(C)O` (stereo not given), for which the Potency entry in [1], in assay [3], in assay [4], in [5] and in assay [9] was “inactive” each time. Further, the compound was called inactive in assay [2], in assay [6], in assay [10] and in assay [7].
Take `COc1ccc(OC)c(Cl)c1`: the Potency result in assay [1], in [3], in assay [4], in assay [5] and in [9] was “inactive” in each case. The result in assay [2], in assay [6] and in assay [8] was inactive.
Turning to `C=C(C)C1CCC(C)(O)CC1` (stereo not given), the Potency entry in assay [1], in assay [3], in assay [4], in [5] and in [9] was “inactive” throughout. Besides, the compound was classed as inactive in [2], in assay [6], in [10], in assay [7] and in assay [8].
`O=C(NCCc1c[nH]c2ccccc12)c1cccnc1`: the Potency entry in assay [1], in [3], in [4], in assay [5] and in assay [9] was “inactive” throughout. Besides, the outcome in assay [2], in [6], in assay [10], in assay [7] and in [8] was inactive.
As for `N[C@@H](CCC(=O)Nc1ccc([N+](=O)[O-])cc1)C(=O)O`, the Potency result in assay [1], in assay [4], in assay [5] and in assay [9] was “inactive” throughout. In addition, the compound was classed as inactive in assay [2], in [6], in [10], in assay [7] and in [8]. In [3], the Potency is 48.6 µM (active).
For `Oc1cn2c(n1)Nc1ccc(Cl)c(Cl)c1C2`, the figures for the activation in assay [1], in assay [5] and in [10] were -3.28% [at 19 µM], 1.01% [at 19 µM] and -1.28% [at 19 µM], respectively. The activity, negative = inhibition in assay [2] is 0.533% [at 19 µM]. Moreover, the activity change, negative = cytotoxicity is 0.214% [at 19 µM] in assay [3], 8.72% [at 19 µM] in assay [4], 4.54% [at 19 µM] in assay [6] and 5.64% [at 19 µM] in assay [9]. In addition, in [7], the cAMP activity change was -0.126% [at 18.9 µM]. In addition, the activity change, negative = inhibition in [8] is -0.393% [at 19 µM].
As for `O=C(O)c1cc(Br)c(O)c(Br)c1`, the Potency entry in assay [1], in [3], in assay [4], in assay [5] and in assay [9] was “inactive” each time. The result in assay [2], in assay [6], in [7] and in [8] was inactive.
Turning to `CCN(CC)CC(=O)Nc1c(C)cccc1C`, the Potency entry in assay [1], in [3], in assay [4], in [5] and in assay [9] was “inactive” in each case. The compound was classed as inactive in assay [2], in [6] and in assay [8].
For `CC(C)C(=O)OCc1cccc(OC(=O)[C@@H]2N3C(=O)[C@@H](NC(=O)Cc4ccccc4)[C@H]3SC2(C)C)c1`, the Potency result in assay [1], in assay [3], in assay [4], in assay [5] and in assay [9] was “inactive” in each case. Moreover, the call in assay [2], in assay [6], in [10], in [7] and in assay [8] was inactive.
`CC(=O)NCc1c(I)c(NC(C)=O)c(I)c(C(=O)O)c1I`: the Potency result in assay [1], in [3], in [4], in assay [5] and in assay [9] was “inactive” throughout. The result in assay [2], in assay [6], in [10], in assay [7] and in assay [8] was inactive.
Turning to `COCCc1ccc(OCC2CO2)cc1` (stereo not given), the Potency result in [1], in assay [3], in assay [4], in [5] and in [9] was “inactive” in each case. In addition, the compound was called inactive in assay [2], in [6], in [10], in assay [7] and in assay [8].
Turning to `CC(C)NCC(O)COc1ccc(COCCOC(C)C)cc1` (stereo not given), the Potency result in [1], in assay [3], in assay [4], in assay [5] and in assay [9] was “inactive” each time. The result in [2], in [6], in assay [10] and in [8] was inactive.
For `CC(S)C(=O)NCC(=O)O` (stereo not given), the Potency entry in [1], in assay [3], in assay [4], in [5] and in assay [9] was “inactive” each time. Further, the result in assay [2], in assay [6] and in assay [8] was inactive.
With `COc1nccnc1NS(=O)(=O)c1ccc(N)cc1`, the Potency entry in assay [1], in [3], in assay [4], in assay [5] and in [9] was “inactive” in each case. The compound was called inactive in assay [2], in [6], in assay [7] and in assay [8].
In the case of `CC(C)=O`, the Potency entry in assay [1], in assay [3], in assay [4], in assay [5] and in assay [9] was “inactive” each time. In addition, the outcome in assay [2], in assay [6], in [10] and in [8] was inactive.
